The IC50 is the point on the concentration scale where inhibition reaches its midpoint.

Unmarked numbers belong to inactive results. The source made the active and inactive calls. Rule as the data show it: active = IC50 below about 3 µM; inactive = the rest. Some results are limits rather than exact numbers.

The nature of the assay: luminescence signal interference by compounds, dose response, artefact control for SENP inhibitor project, biochemical (AID 488920). As to conditions: luminescence interference counterscreen, spectral interferers. A general note: Counterscreens check selectivity or assay interference.
As for `O=C1c2ccccc2-c2nnc(-c3ccc(F)cc3)cc21`, the IC50 is 1180 nM (active).
The value for `CCN(CC)c1ccc(/C=N/NC(=O)c2ccoc2C)c(O)c1` was 2530 nM (active); that for `COc1cc(C(=O)c2nccc3cc(OC)c(OC)cc23)c([N+](=O)[O-])cc1OC` was over 5000 nM.
Regarding `Cc1cc(C)nc(Nc2nc(-c3ccccc3)cs2)n1`, the IC50 is 865 nM (active).
Regarding `COc1ccc(C(=O)c2nccc3cc(OC)c(OC)cc23)cc1OC`, the IC50 was over 5000 nM.
As for `Cc1ccc(/C=C/c2nc3ccccc3c(=O)[nH]2)cc1`, the figure is 403 nM (active); as for `Cc1ccc(S(=O)(=O)/N=C2\C=C(Nc3cccc(C(=O)O)c3)C(=O)c3ccccc32)c(C)c1`, over 5000 nM.
As for `COc1cc([N+](=O)[O-])ccc1N/C=C/C(=O)c1cccs1`, the figure is 458 nM (active); as for `CCC(C)n1c(NC(=O)c2ccccc2)c(C#N)c2nc3ccccc3nc21` (centres undefined), over 5000 nM; as for `CCCCn1c(NC(=O)c2ccccc2Cl)c(C#N)c2nc3ccccc3nc21`, over 5000 nM.
The value for `Cn1c(-c2ccccc2)cc2onc(-c3ccccc3)c2c1=O` was 607 nM (active); that for `O=C1/C(=C/c2ccc([N+](=O)[O-])cc2)CCc2ccccc21` was 884 nM (active).
For `CCn1c(O)c(N=Nc2ccc3ccccc3n2)c2ccccc21`, the IC50 is 2910 nM (active).
In the case of `CCOc1ccc(/C=C2\CCc3ccccc3C2=O)cc1`, the IC50 was 782 nM (active).
Regarding `Cc1ccc(C(=O)NNc2cc(N3CCCC3)nc(N3CCCC3)n2)cc1`, the IC50 was over 5000 nM.
As for `Oc1[nH]c2ccccc2c1N=Nc1ccc(F)cc1`, the IC50 is 888 nM (active).
As for `O=c1[nH]c(Nc2ccccc2)cc2ccccc12`, the figure is over 5000 nM; as for `O=c1oc2c(O)cccc2cc1-c1nc2ccccc2[nH]1`, 606 nM (active); as for `Cc1ccnc(Nc2nc(-c3ccccc3)cs2)c1`, 824 nM (active).
As for `Cc1ccc(NC2=C/C(=N/S(=O)(=O)c3cccs3)c3ccccc3C2=O)cc1`, the figure is over 5000 nM; as for `C/C(=N\OC(=O)c1ccc(Br)cc1)c1ccccn1`, 548 nM (active); as for `O=C(O)c1ccc(NC2=C/C(=N/S(=O)(=O)c3ccccc3)c3ccccc3C2=O)cc1`, over 5000 nM.
The value for `Cc1nc(Nc2ccc(C(=O)O)cc2)sc1-c1ccccc1` was 325 nM (active); that for `O=C(O)c1ccc2cc(-c3ccccc3)[nH]c2c1` was 471 nM (active).

(Values after PubChem BioAssay AID488920 (Sanford-Burnham Center for Chemical Genomics, 2010).)
